FLuc inh: Firefly luciferase inhibition profiling of diverse chemical library using quantitative high-throughput screening; purified P. pyralis luciferase, luminescence, biochemical; Potency, µM (series often up to 115 µM), hits mostly inhibitors; 76,000 compounds, 2.5% hits; Luciferin 4-monooxygenase (Photinus pyralis), P08659; also: nearly all actives have a fitted effect of over 65% in size
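Purified 10nM P. pyralis luciferase with 10uM D-luciferin and 10uM ATP in 50mM Tris acetate pH 7.5, 10mM Mg acetate, 0.01% Tween-20, 0.05% BSA. qHTS titration; luminescence read by CCD imager.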
GPT2 inh: Primary qHTS assay for inhibitors of Glutamate pyruvate transaminase 2 (GPT2). 100,000 compounds, 0.25% hits. AID 1671188, 2021. Recombinant GPT2, coupled pyruvate oxidase/HRP Amplex Red fluorescence. Potency, µM (highest dose often 57.7 µM), without a hit: at the top dose activity change, negative = inhibition, usual class: inhibitors; also: nearly all actives have a fitted effect of over 60% in size
Target sequence (Q8TD30 whole entry, looked up): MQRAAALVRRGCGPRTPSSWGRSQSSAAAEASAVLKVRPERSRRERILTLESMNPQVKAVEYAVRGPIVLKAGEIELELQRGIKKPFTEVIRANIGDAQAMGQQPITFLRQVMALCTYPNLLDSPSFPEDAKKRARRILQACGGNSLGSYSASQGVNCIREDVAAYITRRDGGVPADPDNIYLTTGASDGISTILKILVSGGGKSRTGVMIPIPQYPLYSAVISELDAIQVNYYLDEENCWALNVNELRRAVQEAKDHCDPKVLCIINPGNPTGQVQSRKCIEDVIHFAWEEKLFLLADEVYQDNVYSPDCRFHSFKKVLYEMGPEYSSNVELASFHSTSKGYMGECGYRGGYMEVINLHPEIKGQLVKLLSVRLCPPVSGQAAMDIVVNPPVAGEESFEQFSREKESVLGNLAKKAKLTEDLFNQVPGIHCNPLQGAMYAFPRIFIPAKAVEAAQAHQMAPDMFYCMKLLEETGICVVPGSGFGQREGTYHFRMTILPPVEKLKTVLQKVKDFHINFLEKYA
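GPT2 10ng/uL, a-KG 250uM, L-Ala 2mM, HEPES pH7.5 + 0.0001% Tween; 30 min RT. Then Amplex mix (PO/HRP/ThPP), 30 min RT dark, fluorescence. AOA 50uM used as positive control.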
NIH3T3 tox: Cytotoxic Profiling in NIH 3T3 Cell Line of Diverse Libraries Using Quantitative High-Throughput Screening; NIH 3T3 viability, CellTiter-Glo ATP luminescence, 48-72 h; Potency, µM (series often up to 96.7 µM), for the others: at the highest dose activity change, negative = cytotoxicity, hits mostly inhibitors; 94,000 compounds, 4.3% hits; AID 1345082, 2018; also: nearly all actives have a fitted effect of over 55% in size
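Mouse fibroblast NIH 3T3 cells, 400 per well, received compound via pintool and were incubated for 48 or 72 hr prior to CellTiter-Glo ATP luminescence measurement.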
hNpr1 antagonist: Natriuretic polypeptide receptor (hNpr1) antagonism - Primary qHTS. Atrial natriuretic peptide receptor 1 (Homo sapiens), P16066. HEK293 hNpr1 GloSensor cGMP, ANP-stimulated luminescence. Potency, µM (series often up to 46.3 µM), inactives show at the highest dose activity change, negative = inhibition, hits mostly inhibitors. 76,000 compounds, 1.6% hits. AID 1347048, 2019; calls by dose curve; also: nearly all actives have a fitted effect of over 60% in size
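Compound pre-incubated 30 min at room temperature on GloSensor-loaded HEK293 cells stably carrying hNpr1 and the pGS-40F cGMP biosensor. Stimulation uses hNppA at 0.1 nM final; luminescence is taken at baseline and 20 min post-agonist.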
HEK293 tox: Cytotoxic Profiling in HEK 293 Cell Line of Diverse Libraries Using Quantitative High-Throughput Screening. HEK 293 viability, ATP luminescence (CellTiter-Glo), 48-72 h. Potency, µM (top dose mostly 115 µM), for inactives: top-dose activity change, negative = cytotoxicity, most hits filed as inhibitors. 94,000 compounds, 6.6% hits; also: nearly all actives have a fitted effect of over 60% in size
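Viability of HEK 293 cells, plated at 250 cells/well, was judged by cellular ATP after compound treatment for 48 or 72 hr. Luminescence was imaged 10 min after CellTiter-Glo addition at room temperature.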
Starred values were filed as active, the others as inactive; i = inactive; ? = inconclusive; nt = no result shown; [ ] = remark or other dose. Compounds with a hit are over-represented: about 10% of the library has one in this group of screens. Unless noted, calls follow the shape of the dose curve; as a rule, active = well fitted curve in the direction sought with a large enough effect; inconclusive = small, poorly fitted or top-dose-only effect, or another doubt; inactive = no such curve, though single readings can be large; an effect the other way counts as inactive or inconclusive. % is scaled to controls: 0 for no effect and ±100 for the full control effect; potency is read from the fitted curve at half-maximal effect.

SMILES | FLuc inh | GPT2 inh | NIH3T3 tox | hNpr1 antagonist | HEK293 tox
COc1cccc(-c2cccc(CN3CCCC3C(=O)N3CCCC(C)C3)c2)c1 (centres undefined) | nt | nt | ? | nt | 50µM*
Cc1nn(-c2ccccc2)c2c1C(C(C)C)N(C1CN(C(=O)c3ccccn3)C1)C2=O (centres undefined) | nt | nt | ? | nt | -28%
CCCNc1cc(N2CCC(CCC(=O)NCC)CC2)ncn1 | i | -2% | -7% | -14% | i
COc1ccc(CN2Cc3[nH]nc(-c4ccc(N5CCN(C)CC5)cc4)c3CC2=O)cc1 | i | -16%[88.5 µM] | 79µM* | -3%[70.6 µM] | 45µM*
COCC1CN(Cc2ccc(C(F)(F)F)cc2)CC12CCNCC2 (centres undefined) | i | i | ? | 1% | ?
COc1cccc(-c2cccc(C(=O)N3C[C@H](CO)C[C@H](CN(C)C)C3)c2)c1 | i | i[11.5 µM] | -19% | 2% | -3%
COCCN(C)C(=O)C(C)(C)Oc1nn(Cc2cccc(Cl)c2)c2ccccc12 | i | -8%[88.5 µM] | 79µM* | -22%[70.6 µM] | 89µM*
CN(c1cc(=O)c2ccnc(-c3ccc(O)c(F)c3)c2o1)C1CCOCC1 | i | ? | 8.9µM* | -3%[70.6 µM] | -19%[172 µM]
O=C(Cn1c(=O)c2c(n1Cc1ccccc1)CN(Cc1ccccc1)CC2)NCc1ccc2c(c1)OCO2 | i | -8% | -20% | -11% | ?
Cc1noc(C)c1[S+](=O)([O-])N1CCCC(C(=O)N2CCC(c3nc4ncccc4[nH]3)C2)C1 (centres undefined) | nt | i | -17% | nt | 0%
O=C(Nc1cccc(F)c1)c1cc(-c2ccc[nH]2)n[nH]1 | 2.2µM* | i | -11% | ? | -10%
O=C(N[C@H]1CO[C@H]2[C@@H]1OC[C@@H]2n1cc(CC2CCCCC2)nn1)C1CC1 | i | -8%[88.5 µM] | 32µM* | -15%[70.6 µM] | -27%[172 µM]
CN1CCNc2cc(-c3ccc(N4CCOCC4)cc3)ncc2C1 | i | 1%[88.5 µM] | ? | -19%[70.6 µM] | ?
O=c1c2cc(-c3ccc(F)cc3)nn2ccn1CC(O)c1ccc2c(c1)OCO2 (centres undefined) | i | i | 5% | -5% | -11%
Cn1ncc(N2CCC(NC(=O)C3CCCCC3)CC2)cc1=O | i | i | i | -19% | -4%
COCCn1c(=O)n([C@H]2CCCN(C(=O)Cc3cccc(F)c3)C2)c2ncccc21 | i | i | 3% | 7% | i
Cn1c(CN2C[C@H](O)C[C@H]2c2nc(-c3ccc(OC(F)(F)F)cc3)no2)nc2ccccc21 | 40µM* | -25% | -27% | -7% | ?
Cc1noc(C)c1-c1cc2cc(C(C)C)oc2c(NCCN(C)C)n1 | i | -6%[88.5 µM] | 45µM* | 7%[70.6 µM] | 71µM*
FC(F)(F)c1cccc(-c2noc(-c3ccc(NCCN4CCOCC4)nc3)n2)c1 | ? | i[11.5 µM] | ? | 11µM* | 11µM*
Cc1noc2c(-c3cccc(CO)c3)cc(-c3ccc(F)cc3)nc12 | i | ? | ? | 2%[70.6 µM] | 71µM*
CC(C)NC(=O)c1nc(-c2ccc(F)cc2)c2ccccn12 | i | i | ? | 4%[70.6 µM] | ?
O=C(C[C@@H]1CCNC[C@@H]1Cc1cc(CC2CCCCC2)on1)NCc1cccnc1 | i | 4%[88.5 µM] | ? | 0%[70.6 µM] | 2%[172 µM]
COc1ccc(CN2Cc3[nH]nc(-c4ccnn4C)c3CC2=O)cc1 | i | -2%[88.5 µM] | ? | -17%[70.6 µM] | 112µM*
O=C(Cn1cccc1-c1nc(-c2ccc(F)cc2)no1)N1CCN(c2ccccc2F)CC1 | i | i | -12% | -14% | ?
O=C(Nc1cccnc1)[C@@H]1C[C@@H](c2ccc(F)cc2)N(CCOc2ccccc2)C1 | i | -9%[88.5 µM] | 89µM* | ? | ?
SMILES | FLuc inh | GPT2 inh | NIH3T3 tox | hNpr1 antagonist | HEK293 tox
CN(Cc1cccnc1)c1nc2c(c(=O)[nH]1)CCN(Cc1ccc(C(F)(F)F)cc1)CC2 | i | i | ? | -17% | 32µM*
CNC(=O)[C@H]1C[C@H](Oc2ccccc2)CN1C(=O)c1ccc(OC)c(OC)c1 | i | -12% | i | -12% | -2%
COCC(=O)NC[C@@H]1C=C(C)[C@H](Cc2nc3ccc(Cl)cc3[nH]2)C[C@H]1C(C)C | i | 2%[88.5 µM] | 71µM* | 1%[70.6 µM] | ?
CC(C)CCN1CCC2(CC1)CC(=O)N(c1ccccc1)c1ccccc1O2 | i | -4% | ? | ? | 45µM*
CC(C(=O)Nc1nccs1)N1CCN(c2nccnc2C#N)CC1 (centres undefined) | i | 1% | 3% | 7% | -6%
Fc1cccc(-c2cnc(Nc3cccnc3)c3c2CCO3)c1 | i | i | ? | 5%[70.6 µM] | ?
O=[N+]([O-])c1ccccc1CN1C[C@H](O)C[C@H]1c1nc(Cc2ccc(F)cc2Cl)no1 | ? | i | ? | 1%[70.6 µM] | 112µM*
CCc1noc([C@@H]2CC(F)(F)CN2C(=O)c2ccc3nc[nH]c3c2)n1 | i | 4% | 4% | 10% | -15%
CCNC(=O)N1CCC(Cc2ncc(C)n2Cc2ccc(F)cc2)CC1 | i | i | -5% | -13% | 1%
O=C(O)CCn1ncc2cc(OC3CCN(C(=O)COc4ccccc4)CC3)ccc21 | i | -12%[88.5 µM] | 50µM* | 5%[70.6 µM] | i
O=C1N(Cc2cccnc2)C(=O)C2(CCN(Cc3cc(F)ccc3F)CC2)N1CCc1ccccc1 | i | -11% | ? | 2% | 40µM*
NCCc1cccc(CN2CCCC(COc3ccccc3F)C2)c1 (centres undefined) | i | i | 35µM* | -1% | ?
CC1=C[C@@H](CNCc2ccncc2)[C@H](C(C)C)C[C@H]1Cc1nnc(-c2ccc(C)cc2)o1 | i | -7%[88.5 µM] | ? | ? | ?
Cc1noc(C)c1-c1cc2c(cc(C)n2C)c(-c2ccnn2C)n1 | i | 4%[88.5 µM] | ? | -5%[70.6 µM] | ?
COCCOC1CCN(C(=O)c2cc(C)n(CCOC)c2C)CC1 | 20µM* | i | -9% | 1% | -9%
COc1ccc(-c2noc([C@H](C)O)c2C(=O)NC(C)(C)C)cc1 | i | -13%[88.5 µM] | 3%[138 µM] | 0%[70.6 µM] | 5%[172 µM]
CCOC(=O)N1CCC(N(C)CC2CCN(CCc3ccc(F)cc3)CC2)CC1 | i | i | ? | 1% | ?
COC(=O)CNC(=O)C1=NOC2CN(C(=O)C3CC3)CC12 (centres undefined) | nt | -15% | 5% | nt | 3%
